Results filed as inconclusive are left out. Where a call stands in place of a potency, no number is given. Values without a mark were called inactive. The source made the active and inactive calls. The call rests on the fitted dose curve; in most records, active means well fitted curve in the direction sought with a large enough effect; inconclusive means small, poorly fitted or top-dose-only effect, or another doubt; inactive means no such curve, though single readings can be large; an effect the other way counts as inactive or inconclusive.
What was measured:
CRL-7250 = normal cell line; experiment: Cytotoxic Profiling of Annotated Libraries Using Quantitative High-Throughput Screening (AID 1296008); details: Five cell lines viability, CellTiter-Glo ATP luminescence, 48-72 h; max response: stronger effect = lower value; further: nearly all actives have a fitted effect of over 60% in size; further: potency means the concentration at half of the fitted maximal effect
Outline: (§1)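 Compounds were pin-transferred onto cells and incubated 48 or 72 hr at 37 degree Celsius, 95% humidity. CellTiter-Glo was added, plates sat 10 min at room temperature, then ATP-coupled luminescence was imaged as the viability read-out.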

HEK293 = experiment: as above; details: Five cell lines viability, CellTiter-Glo ATP luminescence, 48-72 h; max response: stronger effect = lower value
Outline: as §1

HaCat [1] = experiment: as above; details: Five cell lines viability, CellTiter-Glo ATP luminescence, 48-72 h; max response: stronger effect = lower value
Outline: as §1

KB-3-1 = experiment: as above; details: Five cell lines viability, CellTiter-Glo ATP luminescence, 48-72 h; max response: stronger effect = lower value
Outline: as §1

NIH3T3 = experiment: as above; details: Five cell lines viability, CellTiter-Glo ATP luminescence, 48-72 h; max response: stronger effect = lower value
Outline: as §1

HACAT [2] = experiment: qHTS assay to identify novel small-molecules to repurpose for Merkel cell carcinoma treatment (AID 1296009); details: MCC and control cell lines, CellTiter-Glo viability, 72 h; at 44.8 µM (top of the series) unless noted; further: nearly all actives have a fitted effect of over 60% in size
Outline: (§2)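 Luminescence from CellTiter-Glo, read 10 min after addition at room temperature, reported viability following a 72 hr, 37 degree celsius treatment with NPC or MIPE compounds in titration; values normalized to plate controls.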

Es-2 = experiment: Primary qHTS to identify gynecologic anti-cancer compounds using libraries of approved drugs and bioactive compounds (AID 1345084); details: Gynecologic cancer cell panel viability, ATPlite luminescence, 48 h; series mostly up to 57.5 µM; further: nearly all actives have a fitted effect of over 55% in size; further: potency means the concentration at half of the fitted maximal effect
Outline: (§3)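 Luminescence from the ATPlite ATP-monitoring reagent indicates viable cell number; lower signal means cytotoxicity. Cells received compound 16 h after seeding and were exposed for 48 h across five concentrations.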

JEG-3 = experiment: as above; details: Gynecologic cancer cell panel viability, ATPlite luminescence, 48 h; series mostly up to 57.5 µM
Outline: as §3

OV90 = experiment: as above; details: Gynecologic cancer cell panel viability, ATPlite luminescence, 48 h; series mostly up to 57.5 µM
Outline: as §3

HEK293T [3] = experiment: qHTS assay to identify novel small-molecules to repurpose for Merkel cell carcinoma treatment (AID 1296009); details: MCC and control cell lines, CellTiter-Glo viability, 72 h; at 44.8 µM (top of the series) unless noted; further: nearly all actives have a fitted effect of over 60% in size
Outline: as §2

C33A = experiment: Primary qHTS to identify gynecologic anti-cancer compounds using libraries of approved drugs and bioactive compounds (AID 1345084); details: Gynecologic cancer cell panel viability, ATPlite luminescence, 48 h; series mostly up to 57.5 µM; further: nearly all actives have a fitted effect of over 55% in size; further: potency means the concentration at half of the fitted maximal effect
Outline: as §3

CAOV3 = experiment: as above; details: Gynecologic cancer cell panel viability, ATPlite luminescence, 48 h; series mostly up to 57.5 µM
Outline: as §3

CASKI = experiment: as above; details: Gynecologic cancer cell panel viability, ATPlite luminescence, 48 h; series mostly up to 57.5 µM
Outline: as §3

HeLa = experiment: as above; details: Gynecologic cancer cell panel viability, ATPlite luminescence, 48 h; series mostly up to 57.5 µM
Outline: as §3

Hek293T [4] = experiment: as above; details: Gynecologic cancer cell panel viability, ATPlite luminescence, 48 h, control line for the selectivity index; series mostly up to 57.5 µM
Outline: as §3

PA-1 = experiment: as above; details: Gynecologic cancer cell panel viability, ATPlite luminescence, 48 h; series mostly up to 57.5 µM
Outline: as §3

COc1ccc(-c2ccn(CC[C@](C)(C(=O)NO)S(C)(=O)=O)c(=O)c2)c(F)c1
max response (CRL-7250): 2.02%
max response (HEK293): -10.7%
outcome (HaCat [1]): inactive
outcome (KB-3-1): inactive
max response (NIH3T3): 3.1%
outcome (HACAT [2]): inactive
Potency (Es-2): 14.1 µM (active)
Potency (JEG-3): 20 µM (active)
Potency (OV90): 15.8 µM (active)

CC(=O)OC1CC2(C)C(CCC(C)C23Cc2c(O)cc4c(c2O3)CNC4=O)C(C)(C)C1O (configuration not stated)
max response (CRL-7250): -8.86%
outcome (HEK293): inactive
max response (HaCat [1]): -6.41%
outcome (KB-3-1): inactive
max response (NIH3T3): -10.8%
outcome (HEK293T [3]): inactive [at 17.4 µM]
Potency (C33A): inactive
Potency (CAOV3): inactive
outcome (CASKI): inactive
Potency (Es-2): inactive
Potency (HeLa): inactive
Potency (Hek293T [4]): inactive
Potency (JEG-3): inactive
Potency (OV90): inactive

CC1C2=CC(=O)OC2(O)CC2C1CCC1C(C)(C)CCC(O)C21C (configuration not stated)
max response (CRL-7250): -5.55%
max response (HEK293): -27.5%
outcome (HaCat [1]): inactive
max response (KB-3-1): -9.97%
max response (NIH3T3): 0.733%
outcome (HACAT [2]): inactive
Potency (C33A): inactive
outcome (CASKI): inactive
Potency (Es-2): inactive
Potency (HeLa): inactive
Potency (Hek293T [4]): inactive
Potency (JEG-3): inactive
Potency (OV90): inactive
Potency (PA-1): inactive

CC1(C)CC[C@]2(C(=O)O)CC[C@]3(C)C(=CCC4[C@@]5(C)CC[C@H](O[C@H]6O[C@H](C(=O)O)[C@@H](O)[C@H](O[C@@H]7O[C@H](CO)[C@H](O)[C@H](O)[C@H]7O)[C@H]6O)C(C)(C)C5CC[C@]43C)[C@@H]2C1 (some centres not stated)
outcome (CRL-7250): inactive
outcome (HEK293): inactive
max response (HaCat [1]): 3.39%
max response (KB-3-1): 4.97%
max response (NIH3T3): -6.78%
outcome (HEK293T [3]): inactive [at 9.27 µM]
activity change, negative = cytotoxicity (C33A): 17.4% [at 11.6 µM]
activity change, negative = cytotoxicity (CAOV3): 23.8% [at 11.6 µM]
activity change, negative = cytotoxicity (CASKI): 10.6% [at 11.6 µM]
activity change, negative = cytotoxicity (Es-2): 0.636% [at 11.6 µM]
activity change, negative = cytotoxicity (HeLa): -3.8% [at 11.6 µM]
activity change, negative = cytotoxicity (Hek293T [4]): 18.4% [at 11.6 µM]
activity change, negative = cytotoxicity (JEG-3): -1.28% [at 11.6 µM]
activity change, negative = cytotoxicity (OV90): -6.58% [at 11.6 µM]
activity change, negative = cytotoxicity (PA-1): 2% [at 11.6 µM]

C[C@H]1CC(=O)C2=C(C1)C(O)C(O)[C@@]1(O)[C@H]2C(=O)c2cccc(O)c2[C@@H]1O (some centres not stated)
max response (CRL-7250): -10.1%
max response (HEK293): 3.36%
outcome (HaCat [1]): inactive
outcome (KB-3-1): inactive
max response (NIH3T3): 3.59%
outcome (HACAT [2]): inactive
Potency (C33A): inactive
outcome (CASKI): inactive
Potency (Es-2): inactive
Potency (HeLa): inactive
Potency (Hek293T [4]): inactive
Potency (JEG-3): inactive
Potency (OV90): inactive
Potency (PA-1): inactive

CC(CNS(=O)(=O)C(C)C)c1ccc(-c2ccc(C#N)cc2)cc1 (configuration not stated)
Potency (CRL-7250): 5.8 µM (active)
Potency (HEK293): 7.31 µM (active)
outcome (HaCat [1]): inactive
max response (KB-3-1): -27.5%
max response (NIH3T3): -14.2%
outcome (HACAT [2]): inactive
Potency (CAOV3): inactive
Potency (HeLa): inactive
Potency (OV90): 10 µM (active)
Potency (PA-1): inactive

C=C(CCO[C@@H]1O[C@H](CO)[C@@H](O)[C@H](O)[C@H]1O)C(=O)O
max response (CRL-7250): -12.8%
max response (HEK293): -3.91%
outcome (HaCat [1]): inactive
outcome (KB-3-1): inactive
max response (NIH3T3): -0.513%
outcome (HACAT [2]): inactive
Potency (C33A): inactive
outcome (CASKI): inactive
Potency (Es-2): inactive
Potency (HeLa): inactive
Potency (Hek293T [4]): inactive
Potency (JEG-3): inactive
Potency (OV90): inactive
Potency (PA-1): inactive

O=C(O)CC(CCc1ccccc1)OC1OC(CO)C(O)C(O)C1O (configuration not stated)
max response (CRL-7250): -6.12%
max response (HEK293): -5.21%
outcome (HaCat [1]): inactive
outcome (KB-3-1): inactive
outcome (NIH3T3): inactive
outcome (HACAT [2]): inactive
Potency (C33A): inactive
outcome (CASKI): inactive
Potency (Es-2): inactive
Potency (HeLa): inactive
Potency (JEG-3): inactive
Potency (OV90): inactive
Potency (PA-1): inactive

Cc1cc(OCCN2CCOCC2)nn1-c1ccc2ccccc2c1
max response (CRL-7250): -11.2%
max response (HEK293): -15.6%
outcome (HaCat [1]): inactive
max response (KB-3-1): -10.7%
max response (NIH3T3): 2.01%
outcome (HACAT [2]): inactive
Potency (C33A): inactive
outcome (CASKI): inactive
Potency (Es-2): inactive
Potency (HeLa): inactive
Potency (Hek293T [4]): inactive
Potency (JEG-3): inactive
Potency (OV90): inactive
Potency (PA-1): inactive

N[C@@H](CCNCc1ccc(Cl)cc1)C(=O)N1CCCCC1
outcome (CRL-7250): inactive
max response (HEK293): 2.57%
outcome (HaCat [1]): inactive
max response (KB-3-1): 7.85%
max response (NIH3T3): -2.5%
outcome (HACAT [2]): inactive
Potency (C33A): inactive
outcome (CASKI): inactive
Potency (Es-2): inactive
Potency (HeLa): inactive
Potency (Hek293T [4]): inactive
Potency (JEG-3): inactive
Potency (OV90): inactive
Potency (PA-1): inactive

O=C(O)c1ccnc(-c2cc(C(=O)NCCc3ccccc3)ccn2)c1
max response (CRL-7250): 0.77%
max response (HEK293): -13.9%
outcome (HaCat [1]): inactive
max response (KB-3-1): 6.53%
max response (NIH3T3): -2.98%
outcome (HACAT [2]): inactive
Potency (CAOV3): inactive
outcome (CASKI): inactive
Potency (Es-2): inactive
Potency (HeLa): inactive
Potency (Hek293T [4]): inactive
Potency (JEG-3): inactive
Potency (OV90): inactive
Potency (PA-1): inactive

CC/C=C/C=C/C1(C)OC(CC(CO)OC)=CC1=O (configuration not stated)
max response (CRL-7250): -6.3%
max response (HEK293): -18.9%
outcome (HaCat [1]): inactive
outcome (KB-3-1): inactive
max response (NIH3T3): 1.62%
outcome (HACAT [2]): inactive
Potency (C33A): inactive
outcome (CASKI): inactive
Potency (Es-2): inactive
Potency (HeLa): inactive
Potency (Hek293T [4]): inactive
Potency (JEG-3): inactive
Potency (OV90): inactive
Potency (PA-1): inactive

CC1=C2CC3C(CCC3(C)O)C(C)(O)CC2OC1=O (configuration not stated)
max response (CRL-7250): -2.15%
outcome (HEK293): inactive
max response (HaCat [1]): 3.12%
max response (KB-3-1): 6.46%
max response (NIH3T3): -16.4%
outcome (HEK293T [3]): inactive
Potency (C33A): inactive
Potency (CAOV3): inactive
outcome (CASKI): inactive
Potency (Es-2): inactive
Potency (HeLa): inactive
Potency (Hek293T [4]): inactive
Potency (JEG-3): inactive

Reference: PubChem BioAssay (NCATS)
